Source: PubChem BioAssay AID1159580 (chemical genetic matrix, 2015)
In all, about 5,500 compounds went through this assay and about 2,000 (36%) were called active. Inconclusive results (about 18%) are left out. Rule as the data show it: active = normalized growth mostly below about 0.91 (no sharp cut-off); inconclusive = no clear call, values can overlap the other calls; inactive = mostly above about 0.92. Some of the results follow.

Test: chemical genetic growth profiling, strain panel (AID 1159580);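 also: tested at 20 µM; growth read once vehicle control cultures reached saturation at 30 °C; 1 = growth at the plate median or of vehicle wells; lower values mean less growth of the strain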
Conditions: S. cerevisiae deletion strains, growth OD
[1] = locus YAL040C, strain CLN3, stronger effect = lower value
[2] = locus YER002W, strain NOP16, stronger effect = lower value
[3] = locus YGR078C, strain PAC10, stronger effect = lower value
[4] = locus YJR075W, strain HOC1, stronger effect = lower value
[5] = locus YNL128W, strain TEP1, stronger effect = lower value
[6] = locus YNL197C, strain WHI3, stronger effect = lower value
[7] = locus YNL224C, strain SQS1, stronger effect = lower value
[8] = locus YNL322C, strain KRE1, stronger effect = lower value
[9] = locus YOR083W, strain WHI5 (second series), stronger effect = lower value
[10] = locus YHR030C, strain SLT2, stronger effect = lower value
[11] = locus YDR150W, strain NUM1, stronger effect = lower value
[12] = locus YNL153C, strain GIM3, stronger effect = lower value
[13] = locus YPL241C, strain CIN2, stronger effect = lower value

Measured: normalized growth

NC(Cc1cc(O)c(O)cc1O)C(=O)O (stereo not given)
inactive: [1] 1 | locus YCL061C, strain MRC1 (second series), stronger effect = lower value 0.967 | locus YDR363W, strain ESC2, stronger effect = lower value 0.977 | [2] 1.01 | [3] 0.979 | [4] 0.956 | [5] 0.976 | [6] 0.98 | [7] 1.03 | [8] 0.942 | [9] 1.01

NCCc1cc(O)c(O)cc1O
active: locus YAL021C, strain ccr4, stronger effect = lower value 0.856 | locus YBR231C, strain swc5, stronger effect = lower value 0.884 | locus YDR069C, strain doa4, stronger effect = lower value 0.833 | locus YEL003W, strain gim4, stronger effect = lower value 0.908 | locus YER015W, strain faa2, stronger effect = lower value 0.887 | locus YER155C, strain BEM2 (second series), stronger effect = lower value 0.847 | locus YGL173C, strain kem1, stronger effect = lower value 0.838 | locus YHR027C, strain rpn1, stronger effect = lower value 0.9 | locus YJL164C, strain tpk1, stronger effect = lower value 0.914 | locus YJL166W, strain qcr8, stronger effect = lower value 0.877 | locus YLR342W, strain FKS1, stronger effect = lower value 0.861 | locus YMR058W, strain fet3, stronger effect = lower value 0.697 | locus YNL209W, strain ssb2, stronger effect = lower value 0.899 | locus YNL248C, strain rpa49, stronger effect = lower value 0.807 | locus YOR106W, strain vam3, stronger effect = lower value 0.805 | locus YPL051W, strain arl3, stronger effect = lower value 0.854 | locus YPL106C, strain sse1, stronger effect = lower value 0.847
inactive: locus YAL026C, strain drs2, stronger effect = lower value 0.924 | locus YAL030W, strain snc1, stronger effect = lower value 0.938 | locus YBL061C, strain skt5, stronger effect = lower value 0.948 | locus YBR009C, strain hhf1, stronger effect = lower value 0.963 | locus YBR023C, strain chs3, stronger effect = lower value 0.94 | locus YBR171W, strain sec66, stronger effect = lower value 0.983 | locus YBR279W, strain paf1, stronger effect = lower value 0.948 | locus YCL011C, strain gbp2, stronger effect = lower value 0.96 | locus YCL016C, strain dcc1, stronger effect = lower value 0.962 | locus YCL061C, strain MRC1, stronger effect = lower value 0.934 | locus YCL069W, strain vba3, stronger effect = lower value 0.966 | locus YCR088W, strain abp1, stronger effect = lower value 0.999 | locus YDL005C, strain med2, stronger effect = lower value 1.01 | locus YDL040C, strain nat1, stronger effect = lower value 0.995 | locus YDR001C, strain nth1, stronger effect = lower value 1 | locus YDR137W, strain rgp1, stronger effect = lower value 0.993 | locus YDR159W, strain sac3, stronger effect = lower value 1.02 | locus YDR195W, strain ref2 0.97 | locus YDR297W, strain sur2, stronger effect = lower value 0.941 | locus YDR334W, strain swr1, stronger effect = lower value 0.951 | locus YDR335W, strain msn5, stronger effect = lower value 0.924 | locus YDR392W, strain spt3, stronger effect = lower value 0.882 | locus YEL037C, strain rad23, stronger effect = lower value 0.964 | locus YEL061C, strain CIN8 (second series), stronger effect = lower value 0.987 | locus YER016W, strain bim1, stronger effect = lower value 0.967 | locus YER111C, strain swi4, stronger effect = lower value 0.966 | locus YFR010W, strain ubp6, stronger effect = lower value 0.921 | locus YGL167C, strain pmr1, stronger effect = lower value 0.976 | locus YGL227W, strain vid30, stronger effect = lower value 1.01 | locus YGL240W, strain doc1, stronger effect = lower value 0.917 | locus YGL253W, strain hxk2, stronger effect = lower value 0.963 | locus YHR013C, strain ard1, stronger effect = lower value 0.954 | [10] 0.975 | locus YHR079C, strain IRE1, stronger effect = lower value 0.938 | locus YHR142W, strain chs7, stronger effect = lower value 0.949 | locus YJL092W, strain hpr5, stronger effect = lower value 0.953 | locus YJL095W, strain BCK1 (second series), stronger effect = lower value 0.964 | locus YJL095W, strain BCK1, stronger effect = lower value 0.989 | locus YJL115W, strain asf1, stronger effect = lower value 0.984 | locus YJL129C, strain trk1, stronger effect = lower value 1.09 | locus YJL154C, strain vps35, stronger effect = lower value 1.01 | locus YJR066W, strain TOR1, stronger effect = lower value 0.919 | locus YKL160W, strain elf1, stronger effect = lower value 0.945 | locus YKR026C, strain gcn3, stronger effect = lower value 0.997 | locus YKR091W, strain srl3, stronger effect = lower value 1 | locus YLL001W, strain dnm1, stronger effect = lower value 0.921 | locus YLL026W, stronger effect = lower value 0.933 | locus YLL041C, strain sdh2, stronger effect = lower value 1.01 | locus YLR027C, strain aat2, stronger effect = lower value 0.931 | locus YLR113W, strain HOG1, stronger effect = lower value 1 | locus YLR221C, strain rsa3, stronger effect = lower value 0.939 | locus YLR258W, strain gsy2, stronger effect = lower value 0.964 | locus YLR262C, strain YPT6 (second series), stronger effect = lower value 0.901 | locus YLR320W, strain mms22, stronger effect = lower value 0.884 | locus YLR357W, strain rsc2, stronger effect = lower value 0.901 | locus YLR370C, strain arc18, stronger effect = lower value 0.931 | locus YLR384C, strain iki3, stronger effect = lower value 0.981 | locus YML120C, strain ndi1, stronger effect = lower value 0.95 | locus YMR125W, strain sto1, stronger effect = lower value 1.01 | locus YMR129W, stronger effect = lower value 0.991 | locus YMR205C, strain PFK2, stronger effect = lower value 0.943 | locus YMR231W, strain pep5, stronger effect = lower value 0.98 | locus YNL071W, strain lat1, stronger effect = lower value 0.952 | locus YNL183C, strain NPR1, stronger effect = lower value 0.956 | locus YNL322C, strain KRE1 (second series), stronger effect = lower value 0.995 | locus YNR049C, strain mso1, stronger effect = lower value 0.987 | locus YOR001W, strain rrp6, stronger effect = lower value 0.934 | locus YOR070C, strain gyp1, stronger effect = lower value 0.965 | locus YOR080W, strain dia2, stronger effect = lower value 0.937 | locus YOR083W, strain WHI5, stronger effect = lower value 0.896 | locus YOR231W, strain MKK1, stronger effect = lower value 0.994 | locus YOR265W, strain rbl2, stronger effect = lower value 0.966 | locus YOR270C, strain vph1, stronger effect = lower value 0.951 | locus YOR290C, strain snf2, stronger effect = lower value 0.948 | locus YPL078C, strain atp4, stronger effect = lower value 0.931 | locus YPL240C, strain hsp82, stronger effect = lower value 0.985 | locus YPL256C, strain CLN2, stronger effect = lower value 0.971

NCC(O)c1cc(O)c(O)cc1F (stereo not given)
inactive: [1] 1 | [11] 1.02 | [2] 1.01 | [4] 1.03 | [5] 1.03 | [12] 1.01 | locus YNL175C, strain NOP13, stronger effect = lower value 0.978 | [6] 0.994 | [7] 1.01 | [9] 1.04 | [13] 1.01

O=C(c1cccc([N+](=O)[O-])c1)c1cc2cc(Br)cc(Br)c2o1
inactive: locus YAL013W, strain DEP1, stronger effect = lower value 0.993 | locus YBR229C, strain ROT2, stronger effect = lower value 0.997 | locus YDL101C, strain DUN1, stronger effect = lower value 1.01 | locus YDL134C, strain PPH21, stronger effect = lower value 0.994 | [11] 0.952 | locus YEL061C, strain CIN8, stronger effect = lower value 0.983 | [3] 0.989 | locus YGR229C, strain SMI1, stronger effect = lower value 1 | [10] 0.837 | locus YHR087W, strain rtc3, stronger effect = lower value 0.981 | locus YJR043C, strain POL32, stronger effect = lower value 0.997 | [4] 0.975 | locus YKL190W, strain CNB1, stronger effect = lower value 0.996 | locus YLR039C, strain RIC1, stronger effect = lower value 0.954 | locus YLR058C, strain SHM2 (second series), stronger effect = lower value 0.994 | locus YLR085C, strain ARP6, stronger effect = lower value 0.847 | locus YLR262C, strain YPT6, stronger effect = lower value 0.974 | locus YML094W, strain GIM5, stronger effect = lower value 0.988 | locus YMR219W, strain ESC1, stronger effect = lower value 0.994 | locus YMR263W, strain SAP30, stronger effect = lower value 0.96 | locus YMR307W, strain GAS1, stronger effect = lower value 0.864 | [12] 0.988 | locus YNL298W, strain CLA4 (second series), stronger effect = lower value 0.948 | [8] 0.991 | locus YNR030W, strain Alg12, stronger effect = lower value 0.953 | locus YOL006C, strain TOP1, stronger effect = lower value 0.935 | locus YPL055C, strain LGE1, stronger effect = lower value 0.974 | [13] 0.942 | locus YPR135W, strain CTF4, stronger effect = lower value 0.964
